Bioassay records (PubChem)
This is a sample that favours compounds with a hit; in the whole collection about 3.6% have one here.
GCN5L2 inh = qHTS Assay for Inhibitors of GCN5L2. AID 504327, 2011. 0.21% of 390,000 active. GCN5L2 HAT assay, ThioGlo1 CoA-SH fluorescence. Histone acetyltransferase KAT2A (Homo sapiens), Q92830. Potency, µM (highest dose often 58.9 µM), for inactives: top-dose activity change, negative = inhibition, actives largely listed as inhibitors; note: potency is the fitted concentration of half-maximal effect; % is set by controls: 0 for no effect and ±100 for the full control effect
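GCN5L2 (20nM final) in 50mM HEPES, 0.1mM EDTA pH 7.5, 0.01% Tween-20 was preincubated 15 min at room temperature with compound, then given ThioGlo1 (50uM), H3(1-25) peptide (75uM) and acetyl-CoA (70uM); CoA-thiol fluorescence (Ex340/Em540) was read at 0 and 20 min.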
Rango-impB inh = qHTS Assay for Inhibitors of Rango (Ran-regulated importin-beta cargo) - Importin beta complex formation; 0.031% of 340,000 active; Potency, µM (titrated, usually from 92.2 µM), without a hit: at the top dose inhibition of complex formation; Rango CFP/YFP FRET sensor + importin beta, 45 min; Importin subunit beta-1 (Homo sapiens), Q14974; calls by dose curve;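 note: potency is the fitted concentration of half-maximal effect; 0% = DMSO wells and 100% = buffer wells lacking importin beta; nearly all actives have a fitted effect of over 15% in size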
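FRET biosensor Rango (snurportin 1 IBB between N-terminal EYFP and C-terminal Cerulean), 50 nM in PBS/1 mM DTT/0.02% Tween-20/0.1% BSA, preincubated 5 min RT with compound; 0.125 microM importin beta added, 45 min RT, CFP/YFP FRET ratio read.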
VDR inh = Inhibitors of the vitamin D receptor (VDR): qHTS. VDR-SRC2-3 peptide fluorescence polarization, 2 h. Potency, µM, for the others: max response, negative = inhibition, hits mostly inhibitors. 0.93% of 400,000 active. AID 504847, 2011; note: potency is the fitted concentration of half-maximal effect; % is set by controls: 0 for no effect and ±100 for the full control effect
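Inhibition of the VDR/SRC2-3 peptide interaction is quantified by fluorescence polarization. Compounds (23 nl, pintool) incubate with the reagents for 2 hours at ambient room temperature.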
PLK1 PBD block = qHTS for Inhibitors of PLK1-PDB (polo-like kinase 1 - polo-box domain): Primary Screen. 2.8% of 360,000 active. Serine/threonine-protein kinase PLK1 (Homo sapiens), P53350. Plk1 PBD binding of FITC phosphopeptide, fluorescence polarization. Potency, µM, without a hit: max response, negative = inhibition, most hits filed as inhibitors. AID 720504, 2013; note: potency is the fitted concentration of half-maximal effect; series mostly up to about 57 µM; % is set by controls: 0 for no effect and ±100 for the full control effect; nearly all actives have a fitted effect of over 65% in size
Target sequence (P53350 whole entry, looked up, the tested form may be a part): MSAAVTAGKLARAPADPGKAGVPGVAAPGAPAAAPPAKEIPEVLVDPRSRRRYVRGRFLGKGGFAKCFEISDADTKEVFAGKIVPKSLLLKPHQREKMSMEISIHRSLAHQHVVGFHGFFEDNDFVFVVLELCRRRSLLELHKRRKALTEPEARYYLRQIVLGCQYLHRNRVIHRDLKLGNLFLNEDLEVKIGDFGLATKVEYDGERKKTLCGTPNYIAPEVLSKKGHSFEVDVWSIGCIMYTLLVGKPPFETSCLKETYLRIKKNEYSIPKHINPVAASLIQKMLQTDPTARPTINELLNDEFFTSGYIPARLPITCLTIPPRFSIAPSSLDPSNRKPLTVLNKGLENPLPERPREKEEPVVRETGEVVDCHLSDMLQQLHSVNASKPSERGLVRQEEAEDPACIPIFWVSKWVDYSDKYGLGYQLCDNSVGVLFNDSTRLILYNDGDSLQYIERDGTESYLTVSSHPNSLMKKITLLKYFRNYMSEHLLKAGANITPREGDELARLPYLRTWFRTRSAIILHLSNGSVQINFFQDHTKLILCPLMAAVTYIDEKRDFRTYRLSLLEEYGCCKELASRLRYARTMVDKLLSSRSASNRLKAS
PI5P4K alpha inh = qHTS for Inhibitors of phosphatidylinositol 5-phosphate 4-kinase (PI5P4K); Phosphatidylinositol 5-phosphate 4-kinase type-2 alpha (Homo sapiens), P48426; PI5P4Kalpha enzyme, ADP-Glo luminescence, 60 min; hits give low values; max response, %; 1.2% of 330,000 active; AID 652105, 2013; active = max response of -50% or lower; inconclusive = between -30% and -50%; inactive = -30% or higher; note: value at the top dose of about 77 µM; % is set by controls: 0 for no effect and ±100 for the full control effect
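qHTS, 1536-well: enzyme/substrate mix, compound by pin tool, 5 microM ATP final; RT 60 min; ADP-Glo reagents 1 (45 min) then 2 (30 min); luminescence.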
Rango release inh = qHTS Assay for Inhibitors of RanGTP induced Rango (Ran-regulated importin-beta cargo) - Importin beta complex dissociation | Biochemical FRET Rango-importin beta, RanGTP-induced dissociation | Potency, µM (top dose mostly 46.1 µM), for the others: at the top dose activity change, negative = inhibition | 0.071% of 340,000 active | AID 540253, 2011; calls by dose curve; note: potency is the fitted concentration of half-maximal effect; % of control where 0% means no effect; nearly all actives have a fitted effect of over 45% in size
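Compounds sat 5 min at room temperature with 0.1 uM Rango biosensor plus 0.25 uM importin beta, then FRET pre-read. RanGTP-RCC1 (0.6 uM Ran, 2mM GTP, 0.2 uM RCC1) added for 45 min, and the CFP/YFP post-read measured blocked complex dissociation.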
Active calls of the source: *; ? = inconclusive; / = not tested or not shown; [ ] = another dose, or the depositor's remark. Unless noted, calls come from the whole dose curve; as a rule, active = well fitted curve in the direction sought with a large enough effect; inconclusive = small, poorly fitted or top-dose-only effect, or another doubt; inactive = no such curve, though single readings can be large; an effect the other way counts as inactive or inconclusive.

SMILES	GCN5L2 inh	Rango-impB inh	VDR inh	PLK1 PBD block	PI5P4K alpha inh	Rango release inh
Cc1cccc(CN2C(=O)c3ccccc3Sc3ccc(C(=O)NCc4cccs4)cc32)c1	-24.4%	/	3.3%	/	/	/
O=C(O)C1Nc2c(Cl)cc(Cl)cc2C2C=CCC12 (stereo unspecified)	3.55µM*	?	?	7.52µM*	-99.5*	-10.9%
CCc1c(C)nc(SCC(=O)N2CCN(c3ccccc3)CC2)[nH]c1=O	-3.3%	0.2%	-3.2%	-21.1%	-1.0	0.3%
CCCC(=O)Nc1c(C)n[nH]c1C	-8.0%	1.0%	-16.5%	26.7µM*	-0.7	6.7%
COc1ccc(Nc2nnc(-c3ccc(C)c(S(=O)(=O)N4CCOCC4)c3)c3ccccc23)cc1	-6.6%	/	-9.9%	/	/	/
COc1ccc(-n2ncc3c2CC(C)(C)CC3NC(=O)c2c(C)cc(=O)oc2C)cc1 (stereo unspecified)	-3.9%	4.4%	?	23.8µM*	-2.9	1.0%
COc1ccc(NC(=S)NC(NC(C)=O)C(Cl)(Cl)Cl)c([N+](=O)[O-])c1 (stereo unspecified)	-5.9%	0.8%	-13.2%	23.8µM*	?	-1.0%
Cc1ccsc1/C=N/N1CCN(Cc2ccccc2)CC1	-6.0%	1.9%	4.5%	21.2µM*	-12.7	7.8%
Cc1ccccc1C(=O)Nc1nnc2n1CCS2	4.5%	/	8.1%	/	/	/
COc1cccc2c1OC1(C)CC2NC(=O)N1c1cccc(C(=O)Nc2ccc3c(c2)OCCO3)c1 (stereo unspecified)	2.1%	-1.5%	5.4%	29.9µM*	-9.0	-2.2%
COc1ccc(C=CC(=O)c2ccc(OC)c(OC)c2O)cc1OC	/	-0.3%	?	-8.8%	-1.3	-2.4%
CCn1c(N)c(C(=O)NCCOC)sc1=S	-12.1%	-0.7%	-10.2%	26.7µM*	-12.1	-7.2%
O=C(O)c1ccccc1Sc1c([N+](=O)[O-])cc(C(F)(F)F)cc1[N+](=O)[O-]	-6.8%	4.8%	-1.6%	-12.0%	2.3	7.0%
Cc1cc(C(F)(F)F)nn1Cc1n[nH]c(=S)n1Cc1ccccc1	1.6%	-0.8%	-12.4%	-24.5%	-53.9*	-0.5%
Cc1oc(=O)c(NC(=O)c2ccc(Cl)cc2)cc1C(=O)c1ccccc1	-12.3%	1.9%	25.1µM*	-12.5%	-19.4	24.9%
COc1ccc(/C=C/C(=O)Nc2cc(S(=O)(=O)N3CCCCC3)ccc2N2CCCCC2)cc1OC	-7.8%	-1.2%	8.8%	-4.6%	2.5	-9.7%
CCOc1ccc(N(C)C(CNS(=O)(=O)c2ccccc2)c2ccccc2)cc1 (stereo unspecified)	-15.3%	/	24.7%	/	/	/
COc1ccc(C(=O)Nc2nc3ccccc3s2)cc1OC	-6.1%	0.3%	0.7%	4.1%	1.9	-2.4%
CCOC(=O)c1cc2c(=O)c3cc(C)ccc3oc2nc1C	2.6%	1.2%	?	5.32µM*	?	9.9%
COC(=O)C1=C(C)N(CCCC(=O)O)C(=O)NC1c1cccc(OC)c1 (stereo unspecified)	/	2.5%	-10.2%	3.3%	-51.9*	-1.7%
COc1cc(OC)cc(C(=O)N/N=C2/SCC(=O)N2Cc2ccco2)c1	-1.9%	-1.9%	7.7%	6.4%	-7.0	-16.0%
CC(Nc1nc(=S)nc(Nc2ccc(F)cc2)[nH]1)c1ccccc1 (stereo unspecified)	0.5%	0.1%	?	13.4µM*	-7.6	18.6%
CC(C)=C1C(=O)NN(c2ccc(F)c(Cl)c2)C1=O	-0.5%	-2.8%	-1.9%	-13.6%	/	-16.3%
Cc1ccc(S(=O)(=O)/N=C2\C=C(NS(=O)(=O)c3ccccc3)C(=O)c3ccccc32)cc1	/	-0.2%	?	15µM*	?	17.2%
COC(=O)c1ccc(N2C(=O)CC(Sc3n[nH]c(C)n3)C2=O)cc1 (stereo unspecified)	-16.4%	1.3%	-5.0%	3.36µM*	-29.9	6.4%
SMILES	GCN5L2 inh	Rango-impB inh	VDR inh	PLK1 PBD block	PI5P4K alpha inh	Rango release inh
O=C1NC(c2ccccc2)Nc2c1sc(=S)n2-c1ccccc1 (stereo unspecified)	-9.9%	-2.5%	-6.4%	21.2µM*	-3.8	14.3%
c1cncc(CNc2ncncc2-c2ccoc2)c1	-19.7%	/	50.1µM*	/	/	/
O=c1oc2c(CN3CCOCC3)c(O)ccc2cc1-c1ccc(Cl)cc1	?	/	11.2%	/	/	/
CCOc1cc(Br)cc(C(c2c(C(=O)O)[nH]c3ccccc23)c2c(C(=O)O)[nH]c3ccccc23)c1O	?	-2.1%	?	15µM*	-10.0	18.2%
O=C(OCC#CCSc1nnc(-c2cccc3ccccc23)s1)c1cccs1	1.5%	/	/	/	/	/
CSc1cccc(NC(=O)Cn2c3ncccc3c(=O)n2-c2ccc(C)cc2)c1	-15.4%	/	-2.1%	/	/	/
C=CCC(C)(NCc1ccccc1)C(=O)OCC (stereo unspecified)	/	/	4.4%	/	/	/
CCCCC(CC)C(=O)Nc1ccc(Nc2ccccc2)cc1 (stereo unspecified)	-11.3%	0.3%	-0.6%	-1.8%	-12.3	10.8%
CCN1CCN(CC(=O)N2N=C(c3ccc(OC)cc3)CC2c2ccc(OC)cc2)C(=O)C1=O (stereo unspecified)	-22.4%	0.1%	4.1%	26.7µM*	-8.0	1.5%
Cc1ccccc1-c1nc(Nc2ccncc2)c2ccccc2n1	-28.1%	/	2.9%	/	/	/
COc1ccc(C2=NN(C(=O)CCC(=O)O)C(c3ccc(OC)cc3)C2)cc1 (stereo unspecified)	-2.4%	-1.2%	9.0%	-1.0%	-2.3	-2.9%
O=C(O)c1ccc(Nc2ncnc3c2cnn3Cc2ccccc2)cc1	-10.0%	1.2%	?	29.9µM*	/	5.9%
COc1ccc(C(=O)[C@]2(C)C=C(c3ccc(OC)cc3)[C@H](C)C2)cc1	/	/	0.7%	/	/	/
O=C(CN1C(=O)/C(=C/c2ccco2)SC1=S)Nc1ccc(C(=O)O)c(O)c1	?	?	8.9%	13.4µM*	-67.5*	-19.3%
